From PubChem BioAssay (NCI) come the findings set out here.

Each structure is given as a SMILES string. About 79,000 compounds went through this panel and 15% of them were active in at least one assay; those are over-represented in the sample as a whole. Values without a mark were called inactive. Calls of active or inactive are those of the source. Rule as the data show it: active = growth inhibition above about 70%; inactive = the rest.

Assay [1] can be described thus: NCI Yeast Anticancer Drug Screen. Data for the rad50 strain (AID 155).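 Also: 0% = growth of vehicle-only cultures of the same strain.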 The settings on record: S. cerevisiae rad50 strain growth inhibition, active compounds read high. In outline: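 Genetically altered yeast (DNA repair pathway); compound treatment; growth inhibition vs vehicle ctrl.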
The nature of assay [2]: NCI Yeast Anticancer Drug Screen. Data for the mec2-1 strain (AID 157). The settings on record: S. cerevisiae mec2-1 strain, active compounds read high. In outline:
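Vehicle-treated cultures served as reference for growth inhibition of compound-exposed mec2-1 yeast.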

Assay [3] is described as follows: NCI Yeast Anticancer Drug Screen. Data for the sgs1 mgt1 strain (AID 161).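 Also: 0% = growth of cultures given vehicle only.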 The settings on record: S. cerevisiae sgs1 mgt1 strain, active compounds read high. An outline of the steps: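 Test agents were incubated with a DNA-repair-mutant yeast strain. Growth was then read and compared against vehicle-treated controls.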
Assay [4] in a line: NCI Yeast Anticancer Drug Screen. Data for the cln2 rad14 strain (AID 165).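 Also: 0% = growth equal to vehicle treated cultures.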 As to conditions: S. cerevisiae cln2 rad14 strain, active compounds read high. In outline: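 Each compound was tested on cln2 rad14 yeast. Inhibition of growth was calculated against vehicle-exposed controls.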
Assay [5] is described as follows: NCI Yeast Anticancer Drug Screen. Data for the bub3 strain (AID 167). The settings on record: S. cerevisiae bub3 mutant strain, active compounds read high. In outline:
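Yeast carrying a defined mutation is treated with each compound, and growth is compared with that of vehicle-exposed cells to give inhibition.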

Assay [6] is described as follows: NCI Yeast Anticancer Drug Screen. Data for the mlh1 rad18 strain (AID 175). The settings on record: S. cerevisiae mlh1 rad18 strain growth inhibition, active compounds read high. An outline of the steps:
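Vehicle-treated cultures served as the reference for growth inhibition in a yeast strain carrying DNA damage repair alterations exposed to each compound.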

[7] abbreviates: at 5.0 µM (retest, dose inferred, filed as 0.5).
The mark [8] stands for this setting: at 50.0 µM (retest, dose inferred, filed as 5.0).

Regarding `CCNC(=S)NC1CCCCCCCCCCC1`, the growth inhibition in assay [1] (setting [7]) is 99% (active); in assay [1] (setting [8]) it was 100% (active); in assay [1] (at 50.0 µM) it was 87.8% (active); in assay [2] (setting [7]) it was 99% (active); in assay [2] (setting [8]), 99% (active); in assay [2] (at 50.0 µM), 75.3% (active). The growth inhibition in assay [3] (setting [7]) is 26%; in assay [3] (setting [8]), 88% (active); in assay [3] (at 50.0 µM), 87.2% (active); in assay [4] (setting [7]), 51%; in assay [4] (setting [8]), 59%; in assay [4] (at 50.0 µM), 20.8%. For the same molecule, the growth inhibition in assay [5] (setting [7]) is 40%; in assay [5] (setting [8]), 81% (active); in assay [5] (at 50.0 µM), 82.9% (active); in assay [6] (setting [7]), 100% (active); in assay [6] (setting [8]), 100% (active); in assay [6] (at 50.0 µM), 69.2%.

`O=C1C=C(c2ccccc2)OC(c2ccccc2)C1` (stereo not given): the growth inhibition in assay [1] (setting [7]) is -150%; in assay [1] (setting [8]) it was -112%; in assay [1] (at 50.0 µM) it was 43.1%; in assay [2] (setting [7]), -52%; in assay [2] (setting [8]), -59%; in assay [2] (at 50.0 µM), 41.8%. For the same molecule, the growth inhibition is -63% in assay [3] (setting [7]); -37% in assay [3] (setting [8]); 15.2% in assay [3] (at 50.0 µM); -69% in assay [4] (setting [7]); -67% in assay [4] (setting [8]); -38.4% in assay [4] (at 50.0 µM). Further, the growth inhibition is -68% in assay [5] (setting [7]); -25% in assay [5] (setting [8]); 44.1% in assay [5] (at 50.0 µM); -141% in assay [6] (setting [7]); -97% in assay [6] (setting [8]); 27.3% in assay [6] (at 50.0 µM).

In the case of `CCC[CH2][Ge]([CH2]CCC)([CH2]CCC)[O]C(=O)CC(=O)c1ccccc1`, the growth inhibition in assay [1] (setting [7]) was 10%; in assay [1] (setting [8]) it was 62%; in assay [1] (at 50.0 µM), 53.3%; in assay [2] (setting [7]), -3%; in assay [2] (setting [8]), 65%; in assay [2] (at 50.0 µM), 45.1%. Moreover, the growth inhibition in assay [3] (setting [7]) was 6%; in assay [3] (setting [8]), 41%; in assay [3] (at 50.0 µM), 32.2%; in assay [4] (setting [7]), 1%; in assay [4] (setting [8]), 20%; in assay [4] (at 50.0 µM) it was 43.5%. The growth inhibition is -17% in assay [5] (setting [7]); 27% in assay [5] (setting [8]); 79.5% (active) in assay [5] (at 50.0 µM); -1% in assay [6] (setting [7]); 46% in assay [6] (setting [8]); 67.4% in assay [6] (at 50.0 µM).

`O=C1C(SCCO)=C(SCCO)C(=O)c2ccccc21`: the growth inhibition in assay [1] (setting [7]) was 8%; in assay [1] (setting [8]), 87% (active); in assay [1] (at 50.0 µM), 87% (active); in assay [2] (setting [7]), 20%; in assay [2] (setting [8]), 61%; in assay [2] (at 50.0 µM) it was 57.5%. Besides, the growth inhibition is 16% in assay [3] (setting [7]); 66% in assay [3] (setting [8]); 66.7% in assay [3] (at 50.0 µM); -4% in assay [4] (setting [7]); 48% in assay [4] (setting [8]); 17.8% in assay [4] (at 50.0 µM). Moreover, the growth inhibition was 44% in assay [5] (setting [7]); 83% (active) in assay [5] (setting [8]); 89.3% (active) in assay [5] (at 50.0 µM); 17% in assay [6] (setting [7]); 77% (active) in assay [6] (setting [8]); 93.7% (active) in assay [6] (at 50.0 µM).

Regarding `Fc1ccc(C2(CCCN3CCc4[nH]c5cc(F)ccc5c4C3)OCCO2)cc1`, the growth inhibition in assay [1] (setting [7]) was 31%; in assay [1] (setting [8]), 97% (active); in assay [1] (at 50.0 µM), 70.2% (active); in assay [2] (setting [7]), 27%; in assay [2] (setting [8]), 98% (active); in assay [2] (at 50.0 µM) it was 79% (active). The growth inhibition in assay [3] (setting [7]) is 25%; in assay [3] (setting [8]) it was 99% (active); in assay [3] (at 50.0 µM), 84.5% (active); in assay [4] (setting [7]) it was 18%; in assay [4] (setting [8]), 96% (active); in assay [4] (at 50.0 µM), 83.3% (active). For the same molecule, the growth inhibition in assay [5] (setting [7]) was 24%; in assay [5] (setting [8]), 98% (active); in assay [5] (at 50.0 µM), 39.5%; in assay [6] (setting [7]), 29%; in assay [6] (setting [8]) it was 99% (active); in assay [6] (at 50.0 µM), 91% (active).

Turning to `CCCCNc1ncc(OCC)c(NCCCC)n1`, the growth inhibition was 1% in assay [1] (setting [7]); -1% in assay [1] (setting [8]); 73.5% (active) in assay [1] (at 50.0 µM); 4% in assay [2] (setting [7]); -44% in assay [2] (setting [8]); 88.9% (active) in assay [2] (at 50.0 µM). For the same molecule, the growth inhibition in assay [3] (setting [7]) is 0%; in assay [3] (setting [8]), 4%; in assay [3] (at 50.0 µM), 92.5% (active); in assay [4] (setting [7]), -2%; in assay [4] (setting [8]), 4%; in assay [4] (at 50.0 µM), 42.6%. Moreover, the growth inhibition in assay [5] (setting [7]) is 39%; in assay [5] (setting [8]), 23%; in assay [5] (at 50.0 µM) it was 94.9% (active); in assay [6] (setting [7]), 0%; in assay [6] (setting [8]), 1%; in assay [6] (at 50.0 µM) it was 77.7% (active).

As for `COc1cc2c[n+](C)c3c4ccccc4ccc3c2cc1OC` (tested in a mixture with another compound), the growth inhibition in assay [1] (setting [7]) is 27%; in assay [1] (setting [8]) it was 87% (active); in assay [1] (at 50.0 µM) it was 38%; in assay [2] (setting [7]), 24%; in assay [2] (setting [8]), 54%; in assay [2] (at 50.0 µM), 8.85%. Moreover, the growth inhibition was 24% in assay [3] (setting [7]); 90% (active) in assay [3] (setting [8]); 7.1% in assay [3] (at 50.0 µM); 21% in assay [4] (setting [7]); 69% in assay [4] (setting [8]); 9.7% in assay [4] (at 50.0 µM). Besides, the growth inhibition in assay [5] (setting [7]) was 27%; in assay [5] (setting [8]) it was 81% (active); in assay [5] (at 50.0 µM) it was 17.9%; in assay [6] (setting [7]) it was 35%; in assay [6] (setting [8]), 77% (active); in assay [6] (at 50.0 µM) it was -18.6%.

`CCOc1ccc(C(OC)OC)cc1[N+](=O)[O-]`: the growth inhibition was 3% in assay [1] (setting [7]); -7% in assay [1] (setting [8]); -12.1% in assay [1] (at 50.0 µM); -1% in assay [2] (setting [7]); 3% in assay [2] (setting [8]); -6.9% in assay [2] (at 50.0 µM). For the same molecule, the growth inhibition in assay [3] (setting [7]) was -11%; in assay [3] (setting [8]), -7%; in assay [3] (at 50.0 µM), -25.1%; in assay [4] (setting [7]), -4%; in assay [4] (setting [8]), 0%; in assay [4] (at 50.0 µM), 87.5% (active). The growth inhibition is 0% in assay [5] (setting [7]); 1% in assay [5] (setting [8]); -0.8% in assay [5] (at 50.0 µM); -1% in assay [6] (setting [7]); -7% in assay [6] (setting [8]); 10% in assay [6] (at 50.0 µM).

`c1csc(CNCc2cccs2)c1`: the growth inhibition in assay [1] (setting [7]) is -3%; in assay [1] (setting [8]) it was -5%; in assay [1] (at 50.0 µM) it was -13.9%; in assay [2] (setting [7]), -2%; in assay [2] (setting [8]), 1%; in assay [2] (at 50.0 µM) it was 1.45%. Further, the growth inhibition in assay [3] (setting [7]) is -1%; in assay [3] (setting [8]), -5%; in assay [3] (at 50.0 µM) it was -1.2%; in assay [4] (setting [7]), -4%; in assay [4] (setting [8]), -4%; in assay [4] (at 50.0 µM) it was -23.4%. For the same molecule, the growth inhibition in assay [5] (setting [7]) is -1%; in assay [5] (setting [8]), -5%; in assay [5] (at 50.0 µM), 1.3%; in assay [6] (setting [7]) it was 0%; in assay [6] (setting [8]), -7%; in assay [6] (at 50.0 µM) it was 37.3%.

As to `O=C(CC1(O)C(=O)Nc2c(Cl)cccc21)c1ccc(Cl)cc1` (stereo not given), the growth inhibition in assay [1] (setting [7]) was 9%; in assay [1] (setting [8]), 45%; in assay [1] (at 50.0 µM), 18.6%; in assay [2] (setting [7]), 8%; in assay [2] (setting [8]), 29%; in assay [2] (at 50.0 µM), 20.8%. For the same molecule, the growth inhibition in assay [3] (setting [7]) was -19%; in assay [3] (setting [8]), 36%; in assay [3] (at 50.0 µM), 33.8%; in assay [4] (setting [7]), 17%; in assay [4] (setting [8]), 71% (active); in assay [4] (at 50.0 µM), 19.4%. Moreover, the growth inhibition in assay [5] (setting [7]) was 10%; in assay [5] (setting [8]), 72% (active); in assay [5] (at 50.0 µM) it was 19.4%; in assay [6] (setting [7]), -7%; in assay [6] (setting [8]), 54%; in assay [6] (at 50.0 µM), 28.3%.
